Test results as given in the supplement of paper PMC10849652.
Targets with a hit are over-represented here; the source holds about 8,800 in all. About 0.5% of all pairs of compound and target were hits.

Columns and labels:
Test in all cases: log2 fold change, soluble protein after heating vs DMSO (PISA); higher = thermal stabilisation; K562 lysate, 10 uM; active = over 0.2 and 3.5 SD of the protein, either way, in both replicates (recomputed)
erlotinib = compound: C#Cc1cccc(Nc2ncnc3cc(OCCOC)c(OCCOC)cc23)c1 [erlotinib]
In short: (§1)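 Pellets of K562 cells were dounce-homogenised in PBS pH 7.4 with 1 mM MgCl2, and the crude extract was held at 1 mg/mL protein for a 30 min treatment with 10 μM compound. Aliquots were heated for 3 min over 48°C-58°C and pooled before NP-40 was added to 0.5% at 4°C. The supernatant from 21,000xg for 90 min was quantified by TMTpro 16plex LC-MS/MS with channel sums equalised. Values are reported from duplicates as log-two fold change in thermal stability relative to solvent controls.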

[1] = compound: C/C(=N\NC(=O)C1=CC(=CC=C1)S(=O)(=O)N2CCOCC2)/C3=C(C=CC(=C3)Cl)O
In short: as §1

[2] = compound: C1=CC(=CC=C1C2=NC3=C(N2)C=C(C=C3)C(=O)N)OC4=CC=C(C=C4)Cl
In short: as §1

[3] = compound: C1=CC2=C(C=CC(=C2)/C=C\3/C(=O)NC(=NCC4=CC=CS4)S3)N=C1
In short: as §1

[4] = compound: C1=CC2=NC=CN=C2C=C1/C=C/3\C(=O)NC(=O)S3
In short: as §1

[5] = compound: C1=CC=C(C=C1)C2=NC(=C(N2)C3=CC=NC=C3)C4=CC(=C(C=C4)Cl)O
In short: as §1

[6] = compound: C1=CC=C2C(=C1)C3=NNC4=CC=CC(=C43)C2=O
In short: as §1

[7] = compound: C1CCN(C1)C(=O)NC2=CC=CC(=C2)NC3=NC=C(C(=N3)NCCC4=CN=CN4)Br
In short: as §1

[8] = compound: C1CN(CCC1(CC2=CC=C(C=C2)Cl)N)C3=NC=NC4=C3C=CN4
In short: as §1

IRAK-1-4 Inhibitor I = compound: C1COCCN1CCN2C3=CC=CC=C3N=C2NC(=O)C4=CC(=CC=C4)[N+](=O)[O-] [IRAK-1-4 Inhibitor I]
In short: as §1

ibrutinib = compound: C=CC(=O)N1CCC[C@@H](n2nc(-c3ccc(Oc4ccccc4)cc3)c3c(N)ncnc32)C1 [ibrutinib]
In short: as §1

[9] = compound: CC(=O)c1cnc2ccc(-c3cc(Cl)c(O)c(Cl)c3)nc2c1N[C@H]1CC[C@H](CN(C)C)CC1
In short: as §1

ralimetinib = compound: CC(C)(C)Cn1c(N)nc2ccc(-c3[nH]c(C(C)(C)C)nc3-c3ccc(F)cc3)nc21 [ralimetinib]
In short: as §1

[10] = compound: CC(C)(O)CC(=O)NCCn1ccc2ncnc(Nc3ccc(Oc4cccc(C(F)(F)F)c4)c(Cl)c3)c21
In short: as §1

[11] = compound: CC(C)C1=C2N=C(C=C(N2N=C1)NCC3=CC=CC=C3)NCCCCCCN
In short: as §1

[12] = compound: CC1=C(C(CC(=O)N1)C2=CC=C(C=C2)C(F)(F)F)C(=O)NC3=C(C=C4C(=C3)C=NN4)F
In short: as §1

[13] = compound: CC1=C(C=C(C=C1)NC(=O)C2=CC(=CC=C2)N(C)C)NC(=O)C3=CC=C(C=C3)O
In short: as §1

[14] = compound: CC1=CC=C(C=C1)SC2=C3C=C(SC3=CN=C2)C(=O)N
In short: as §1

[15] = compound: CC1=C(C2=C(C=C1)C(=O)C3=CC=CC=C3N2CCCN)C
In short: as §1

[16] = compound: CC1=C(C=C(C=C1)NC(=O)C2=CC(=CC=C2)C(C)(C)C#N)NC3=CC4=C(C=C3)N=CN(C4=O)C
In short: as §1

Measured: log2 fold change

BTRC (UniProt Q9Y297)
inactive: erlotinib 0.002 | [1] 0.085 | [2] -0.078 | [3] 0.001 | [4] 0 | [5] -0.007 | [6] 0.029 | [7] -0.138 | [8] -0.028 | IRAK-1-4 Inhibitor I 0.018 | ibrutinib 0.026 | [9] 0.012 | ralimetinib 0.068 | [10] -0.033 | [11] 0.045 | [12] 0.015 | [13] 0.075 | [14] -0.002

CDK5RAP1 (UniProt Q96SZ6)
UniProt Q96SZ6, sequence (Q96SZ6 whole entry, looked up): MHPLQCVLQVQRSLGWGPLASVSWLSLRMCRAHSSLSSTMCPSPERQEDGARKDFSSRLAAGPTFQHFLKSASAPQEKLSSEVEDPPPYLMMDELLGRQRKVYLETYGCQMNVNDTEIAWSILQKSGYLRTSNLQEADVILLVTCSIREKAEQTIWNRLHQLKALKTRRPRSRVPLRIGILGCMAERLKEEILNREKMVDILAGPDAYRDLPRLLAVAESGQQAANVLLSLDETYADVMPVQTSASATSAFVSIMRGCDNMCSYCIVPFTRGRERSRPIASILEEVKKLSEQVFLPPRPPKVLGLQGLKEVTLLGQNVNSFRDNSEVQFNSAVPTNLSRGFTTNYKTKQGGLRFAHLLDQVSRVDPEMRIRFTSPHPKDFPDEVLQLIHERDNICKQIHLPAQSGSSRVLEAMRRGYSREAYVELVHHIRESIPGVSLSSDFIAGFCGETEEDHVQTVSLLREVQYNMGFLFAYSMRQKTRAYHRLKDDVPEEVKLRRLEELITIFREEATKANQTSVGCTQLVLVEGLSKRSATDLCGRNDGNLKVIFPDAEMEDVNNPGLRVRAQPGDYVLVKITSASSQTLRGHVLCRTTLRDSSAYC
active: [4] -0.392
inactive: erlotinib -0.059 | [1] 0.007 | [2] -0.029 | [3] 0.005 | [5] 0.043 | [6] 0.016 | [7] -0.016 | [8] 0.041 | IRAK-1-4 Inhibitor I -0.018 | ibrutinib -0.369 | ralimetinib -0.018 | [10] -0.062 | [11] 0.122 | [12] -0.002 | [15] -0.027 | [16] -0.001 | [13] 0.045

CDK17 isoform 2 (UniProt Q00537)
inactive: erlotinib -0.156 | [1] -0.007 | [2] 0.173 | [3] 0.099 | [4] -0.114 | [5] 0.005 | [6] 0.046 | [7] 0.124 | [8] 0.068 | IRAK-1-4 Inhibitor I 0.055 | ibrutinib -0.029 | ralimetinib -0.019 | [10] -0.003 | [11] -0.037 | [12] -0.162 | [15] -0.08 | [16] 0.029 | [13] 0.057

AVEN (UniProt Q9NQS1)
UniProt Q9NQS1, sequence (Q9NQS1 whole entry, looked up): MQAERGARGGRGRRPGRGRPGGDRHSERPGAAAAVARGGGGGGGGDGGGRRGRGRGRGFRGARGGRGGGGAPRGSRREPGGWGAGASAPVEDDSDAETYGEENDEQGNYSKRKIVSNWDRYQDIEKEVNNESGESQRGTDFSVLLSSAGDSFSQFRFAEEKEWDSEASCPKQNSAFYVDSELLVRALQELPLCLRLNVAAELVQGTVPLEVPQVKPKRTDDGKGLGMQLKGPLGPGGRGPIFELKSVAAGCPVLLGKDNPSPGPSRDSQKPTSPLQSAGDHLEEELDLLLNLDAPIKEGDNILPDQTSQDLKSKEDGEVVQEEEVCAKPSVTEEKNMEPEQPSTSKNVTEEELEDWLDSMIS
inactive: erlotinib 0.111 | [1] 0.077 | [2] -0.205 | [3] -0.079 | [4] 0.183 | [5] 0.06 | [6] 0.055 | [7] -0.023 | [8] -0.013 | IRAK-1-4 Inhibitor I -0.096 | ibrutinib -0.03 | ralimetinib -0.061 | [10] -0.079 | [11] 0.055 | [12] 0.009 | [15] 0.027 | [16] 0.1 | [13] -0.08

C2CD5 isoform 3 (UniProt Q86YS7)
UniProt Q86YS7, sequence (Q86YS7 whole entry, looked up): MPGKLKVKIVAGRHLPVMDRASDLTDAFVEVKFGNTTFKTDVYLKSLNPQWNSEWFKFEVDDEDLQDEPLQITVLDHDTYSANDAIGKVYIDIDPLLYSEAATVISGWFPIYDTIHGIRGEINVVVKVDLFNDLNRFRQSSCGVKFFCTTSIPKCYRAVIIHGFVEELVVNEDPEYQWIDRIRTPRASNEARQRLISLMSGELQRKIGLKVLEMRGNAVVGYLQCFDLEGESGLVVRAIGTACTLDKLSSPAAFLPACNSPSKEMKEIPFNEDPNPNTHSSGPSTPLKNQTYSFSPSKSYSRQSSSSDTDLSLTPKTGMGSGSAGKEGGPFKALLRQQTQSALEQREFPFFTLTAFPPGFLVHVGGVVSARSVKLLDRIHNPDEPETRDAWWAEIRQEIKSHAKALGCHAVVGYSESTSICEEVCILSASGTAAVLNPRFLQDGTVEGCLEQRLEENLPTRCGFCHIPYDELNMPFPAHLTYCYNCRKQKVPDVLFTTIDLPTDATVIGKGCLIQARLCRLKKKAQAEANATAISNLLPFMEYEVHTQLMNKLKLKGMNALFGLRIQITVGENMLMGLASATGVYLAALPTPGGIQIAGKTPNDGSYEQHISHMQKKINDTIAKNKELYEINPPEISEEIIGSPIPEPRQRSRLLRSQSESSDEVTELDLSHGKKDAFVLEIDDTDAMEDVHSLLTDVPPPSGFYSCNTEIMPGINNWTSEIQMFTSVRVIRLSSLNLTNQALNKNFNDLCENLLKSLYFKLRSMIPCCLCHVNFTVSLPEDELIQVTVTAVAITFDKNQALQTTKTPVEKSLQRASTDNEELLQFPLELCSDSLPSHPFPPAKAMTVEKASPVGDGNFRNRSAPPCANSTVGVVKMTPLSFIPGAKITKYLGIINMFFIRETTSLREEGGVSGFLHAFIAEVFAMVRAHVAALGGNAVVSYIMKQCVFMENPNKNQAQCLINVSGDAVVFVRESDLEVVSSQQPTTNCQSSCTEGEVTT
inactive: erlotinib 0.021 | [1] -0.047 | [2] 0.017 | [3] -0.024 | [4] -0.048 | [5] -0.034 | [6] -0.046 | [7] -0.045 | [8] 0.024 | IRAK-1-4 Inhibitor I 0.054 | ibrutinib -0.005 | [9] -0.026 | ralimetinib 0.016 | [10] -0.123 | [11] 0.019 | [12] -0.018 | [15] 0.023 | [16] 0.071 | [13] -0.004 | [14] -0.068

ATF7IP2 (UniProt Q5U623)
inactive: erlotinib 0.012 | [1] -0.034 | [2] 0.086 | [3] 0.026 | [4] -0.069 | [5] -0.027 | [6] -0.132 | IRAK-1-4 Inhibitor I 0.027 | ibrutinib 0.054 | [9] -0.03 | ralimetinib 0.045 | [10] -0.201 | [11] 0.058 | [12] -0.056 | [16] 0.097 | [13] -0.04 | [14] -0.088

CDKN1B (UniProt P46527)
UniProt P46527, sequence (P46527 whole entry, looked up): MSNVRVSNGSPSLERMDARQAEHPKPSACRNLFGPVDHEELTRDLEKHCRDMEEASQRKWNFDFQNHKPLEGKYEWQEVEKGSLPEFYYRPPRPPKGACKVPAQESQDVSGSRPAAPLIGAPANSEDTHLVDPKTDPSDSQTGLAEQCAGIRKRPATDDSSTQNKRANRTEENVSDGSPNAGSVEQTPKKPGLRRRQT
inactive: erlotinib -0.079 | [1] -0.067 | [2] 0.011 | [3] 0.012 | [4] 0.026 | [5] -0.038 | [6] 0.03 | [7] 0.045 | [8] 0.003 | IRAK-1-4 Inhibitor I -0.086 | ibrutinib 0.141 | [9] 0.013 | ralimetinib 0.037 | [10] 0.069 | [11] -0.037 | [15] -0.053 | [16] -0.325 | [13] -0.019 | [14] 0.017

BTK isoform 2 (UniProt Q06187)
UniProt Q06187, sequence (Q06187 whole entry, looked up): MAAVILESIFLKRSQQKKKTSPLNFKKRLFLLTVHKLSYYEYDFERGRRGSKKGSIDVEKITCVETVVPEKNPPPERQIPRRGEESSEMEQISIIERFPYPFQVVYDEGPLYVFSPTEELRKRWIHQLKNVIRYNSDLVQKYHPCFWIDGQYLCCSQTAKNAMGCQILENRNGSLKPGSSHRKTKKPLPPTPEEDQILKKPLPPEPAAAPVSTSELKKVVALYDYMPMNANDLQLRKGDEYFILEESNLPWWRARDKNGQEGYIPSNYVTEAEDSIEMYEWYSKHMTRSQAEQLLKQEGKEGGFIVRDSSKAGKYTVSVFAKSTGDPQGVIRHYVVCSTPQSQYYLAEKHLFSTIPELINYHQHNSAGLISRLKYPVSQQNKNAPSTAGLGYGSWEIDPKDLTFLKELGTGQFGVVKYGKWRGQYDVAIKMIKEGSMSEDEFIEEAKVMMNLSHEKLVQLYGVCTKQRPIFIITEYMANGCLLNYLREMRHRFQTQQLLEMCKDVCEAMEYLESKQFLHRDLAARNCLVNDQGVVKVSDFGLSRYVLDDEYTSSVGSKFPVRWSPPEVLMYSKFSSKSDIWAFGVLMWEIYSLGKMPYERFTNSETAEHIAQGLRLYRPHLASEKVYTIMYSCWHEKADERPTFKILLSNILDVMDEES
inactive: erlotinib 0.002 | [1] 0.017 | [2] -0.046 | [3] 0.031 | [4] 0.025 | [5] -0.005 | [6] -0.05 | [7] 0.077 | [8] -0.052 | IRAK-1-4 Inhibitor I -0.017 | [9] 0.012 | ralimetinib 0.014 | [10] 0.02 | [11] -0.01 | [12] 0.005 | [15] -0.032 | [16] 0.055 | [13] 0.042 | [14] -0.011

CEP41 (UniProt Q9BYV8)
inactive: erlotinib -0.068 | [1] -0.125 | [2] 0.006 | [3] -0.007 | [4] 0.016 | [6] 0.019 | [7] -0.035 | [8] 0.03 | ibrutinib 0.014 | [9] 0.045 | [11] 0.021 | [12] -0.025 | [15] 0.095 | [16] 0.011 | [14] -0.031

ATG10 (UniProt Q9H0Y0)
UniProt Q9H0Y0, sequence (Q9H0Y0 whole entry, looked up): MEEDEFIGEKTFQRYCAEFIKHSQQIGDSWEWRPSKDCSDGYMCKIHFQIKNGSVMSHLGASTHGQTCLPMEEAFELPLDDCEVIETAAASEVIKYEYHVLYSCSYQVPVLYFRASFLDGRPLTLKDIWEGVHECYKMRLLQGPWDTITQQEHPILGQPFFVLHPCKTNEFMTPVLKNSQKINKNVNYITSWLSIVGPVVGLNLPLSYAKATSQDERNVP
inactive: erlotinib 0.062 | [1] 0.043 | [2] -0.011 | [3] -0.012 | [4] -0.01 | [5] 0.035 | [6] 0.086 | [7] -0.004 | [8] -0.004 | IRAK-1-4 Inhibitor I 0.022 | ibrutinib 0.057 | ralimetinib 0.001 | [10] -0.013 | [11] -0.062 | [12] -0.132 | [15] 0.063 | [16] 0.053 | [13] 0.012

CAMK1 (UniProt Q14012)
inactive: erlotinib -0.014 | [1] -0.145 | [2] 0.008 | [3] 0 | [4] 0.037 | [5] -0.011 | [6] 0.135 | [7] 0 | [8] 0.016 | IRAK-1-4 Inhibitor I 0.107 | ibrutinib 0.017 | [9] 0.009 | ralimetinib 0.004 | [10] -0.144 | [11] -0.017 | [12] -0.034 | [15] -0.003 | [16] 0.016 | [13] -0.027 | [14] 0.008

CELF2 isoform 3 (UniProt O95319)
inactive: erlotinib -0.111 | [1] -0.041 | [2] -0.041 | [3] -0.004 | [4] -0.024 | [5] 0.007 | [6] -0.012 | [7] -0.053 | [8] 0.041 | IRAK-1-4 Inhibitor I -0.029 | ibrutinib -0.016 | [9] 0.062 | ralimetinib -0.019 | [10] -0.015 | [11] 0.001 | [12] 0.025 | [15] 0.01 | [13] 0.018 | [14] 0.014
active: [16] -0.413

BRAF (UniProt P15056)
inactive: erlotinib -0.05 | [1] -0.101 | [2] -0.04 | [3] 0.013 | [4] -0.008 | [6] 0 | [7] -0.007 | [8] 0.027 | IRAK-1-4 Inhibitor I -0.005 | ibrutinib 0.29 | ralimetinib 0.008 | [11] 0.032 | [12] 0.004 | [15] -0.111 | [14] -0.021
active: [16] 0.65

CCDC85B (UniProt Q15834)
inactive: erlotinib -0.126 | [1] 0.22 | [2] -0.066 | [3] -0.022 | [4] -0.001 | [5] -0.058 | [6] 0.015 | [7] -0.361 | [8] -0.203 | IRAK-1-4 Inhibitor I 0.011 | ibrutinib 0.215 | [9] -0.248 | ralimetinib -0.001 | [10] 0.05 | [11] 0.056 | [15] 0.004 | [16] -0.016 | [13] -0.163 | [14] 0.014

CDK8 (UniProt P49336)
inactive: erlotinib -0.012 | [1] -0.059 | [2] 0.028 | [3] -0.128 | [4] 0.068 | [5] 0.004 | [6] 0.128 | IRAK-1-4 Inhibitor I 0.029 | ibrutinib 0.006 | [9] 0.097 | ralimetinib -0.041 | [10] -0.011 | [11] -0.073 | [12] -0.058 | [15] 0.095 | [16] 0.088 | [13] 0.016 | [14] 0.16

CDAN1 (UniProt Q8IWY9)
UniProt Q8IWY9, sequence (Q8IWY9 whole entry, looked up): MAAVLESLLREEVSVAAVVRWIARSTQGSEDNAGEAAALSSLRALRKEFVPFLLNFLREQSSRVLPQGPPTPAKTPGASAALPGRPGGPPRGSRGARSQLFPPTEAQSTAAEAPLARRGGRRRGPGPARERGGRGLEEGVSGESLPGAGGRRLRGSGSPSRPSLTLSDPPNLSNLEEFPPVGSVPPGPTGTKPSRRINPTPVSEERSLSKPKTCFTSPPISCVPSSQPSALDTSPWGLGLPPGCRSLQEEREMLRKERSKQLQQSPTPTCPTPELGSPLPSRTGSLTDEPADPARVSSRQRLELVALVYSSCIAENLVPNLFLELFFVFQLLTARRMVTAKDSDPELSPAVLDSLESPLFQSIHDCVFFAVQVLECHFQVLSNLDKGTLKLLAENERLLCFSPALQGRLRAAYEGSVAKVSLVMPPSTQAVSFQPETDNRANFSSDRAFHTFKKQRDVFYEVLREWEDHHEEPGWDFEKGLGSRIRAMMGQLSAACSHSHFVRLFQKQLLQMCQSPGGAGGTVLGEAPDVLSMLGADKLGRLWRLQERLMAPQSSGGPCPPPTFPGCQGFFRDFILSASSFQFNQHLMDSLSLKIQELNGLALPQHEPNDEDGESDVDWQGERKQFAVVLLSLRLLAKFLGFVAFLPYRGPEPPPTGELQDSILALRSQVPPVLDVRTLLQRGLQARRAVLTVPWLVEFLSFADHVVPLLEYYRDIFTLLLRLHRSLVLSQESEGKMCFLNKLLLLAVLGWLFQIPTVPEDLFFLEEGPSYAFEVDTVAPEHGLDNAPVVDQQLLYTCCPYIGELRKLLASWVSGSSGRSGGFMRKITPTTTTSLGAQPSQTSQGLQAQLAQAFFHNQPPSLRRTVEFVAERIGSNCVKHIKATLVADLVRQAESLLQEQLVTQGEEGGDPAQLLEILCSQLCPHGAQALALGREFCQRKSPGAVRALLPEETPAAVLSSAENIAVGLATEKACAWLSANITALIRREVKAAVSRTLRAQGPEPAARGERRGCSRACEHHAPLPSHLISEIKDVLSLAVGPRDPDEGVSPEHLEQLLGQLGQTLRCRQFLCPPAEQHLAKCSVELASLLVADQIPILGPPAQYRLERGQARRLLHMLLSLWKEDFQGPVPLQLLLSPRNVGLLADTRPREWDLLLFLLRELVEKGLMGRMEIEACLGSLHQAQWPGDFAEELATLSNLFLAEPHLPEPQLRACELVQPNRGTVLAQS
inactive: erlotinib 0.006 | [1] -0.01 | [2] 0.048 | [3] -0.025 | [4] -0.012 | [5] -0.04 | [6] -0.063 | [7] -0.001 | [8] 0 | IRAK-1-4 Inhibitor I 0.003 | ibrutinib 0.035 | [9] -0.004 | ralimetinib 0 | [10] -0.029 | [11] -0.02 | [12] -0.001 | [15] -0.023 | [16] 0.035 | [13] 0.056 | [14] -0.008

BRD3 (UniProt Q15059)
UniProt Q15059, sequence (Q15059 whole entry, looked up): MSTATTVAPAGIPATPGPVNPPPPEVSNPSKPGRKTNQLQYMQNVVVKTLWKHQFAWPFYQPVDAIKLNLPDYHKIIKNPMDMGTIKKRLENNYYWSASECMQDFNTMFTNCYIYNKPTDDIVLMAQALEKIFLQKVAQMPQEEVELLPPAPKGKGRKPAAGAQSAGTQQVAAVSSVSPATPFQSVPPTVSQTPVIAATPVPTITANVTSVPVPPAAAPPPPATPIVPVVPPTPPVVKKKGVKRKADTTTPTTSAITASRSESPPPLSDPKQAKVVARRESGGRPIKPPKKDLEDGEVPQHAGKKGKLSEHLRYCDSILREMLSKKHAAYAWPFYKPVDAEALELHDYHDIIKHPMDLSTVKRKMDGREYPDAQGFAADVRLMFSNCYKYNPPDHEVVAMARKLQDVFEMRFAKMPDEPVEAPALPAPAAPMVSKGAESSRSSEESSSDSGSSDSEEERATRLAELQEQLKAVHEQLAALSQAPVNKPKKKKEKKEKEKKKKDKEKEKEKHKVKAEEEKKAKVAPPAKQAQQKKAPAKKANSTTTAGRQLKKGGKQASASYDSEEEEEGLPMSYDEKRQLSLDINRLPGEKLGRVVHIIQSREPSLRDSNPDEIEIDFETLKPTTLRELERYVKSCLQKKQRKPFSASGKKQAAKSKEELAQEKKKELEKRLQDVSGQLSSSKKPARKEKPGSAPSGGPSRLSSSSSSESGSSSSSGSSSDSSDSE
inactive: erlotinib -0.005 | [1] 0.084 | [2] -0.065 | [3] 0.004 | [4] -0.033 | [6] -0.013 | [7] -0.001 | [8] 0.036 | ibrutinib -0.011 | [9] 0.04 | [11] 0.095 | [12] -0.054 | [15] -0.033 | [16] 0.059 | [14] -0.074

CEP152 (UniProt O94986)
inactive: erlotinib -0.011 | [1] -0.043 | [2] 0.142 | [3] -0.1 | [4] 0.139 | [5] 0.099 | [6] 0.123 | [7] -0.07 | [8] 0.073 | IRAK-1-4 Inhibitor I 0.086 | ibrutinib -0.077 | ralimetinib 0.144 | [10] -0.092 | [11] -0.062 | [12] -0.04 | [15] -0.071 | [16] 0.095 | [13] -0.067
